Source: PubChem BioAssay
Sampled rows, rich in hits. Any-hit rate of the full collection: about 8%.
SW480 rereplic – DNA re-replication induction in SW480 cells. SW480 DNA re-replication, Hoechst DNA content imaging, 48 h. Potency, µM (titrated, usually from 46.1 µM), inactives show at the highest dose re-replication activation, usual class: activators. actives 1.8% (n = 340,000); also: % of control where 0% means no effect; nearly all actives have a fitted effect of over 55% in size
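250 cells/well; 23 nL cpd via pin tool; 48 hr, 37 C, 5% CO2; Hoechst 40 min; imager read of total nuclear intensity, ex 405/em 500-530 nm.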
HT1080 IDH1KD tx – toxicity to HT-1080 IDH1 knockdown cells (counter line) | HT-1080 IDH1 knockdown viability, ATP luminescence, 48 h | Potency, µM (top dose mostly 46.1 µM), for the others: at the top dose activity, negative = toxicity, actives largely listed as cytotoxic | actives 2% (n = 360,000);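 also: 0% = DMSO wells and -100% = cell-free medium wells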
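IDH1KD HT-1080 cells, 750/well, RPMI + 5% FBS; compound pinned after 2 h settling; 48 h, 37 °C; CellTiter-Glo luminescence; % activity normalised to DMSO and no-cell wells; curves fitted, classed by r2 and efficacy.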
KB-V1 cytotox – KB-V1 MDR subline cytotoxicity; KB-V1 MDR cells viability, CellTiter-Glo, 72 h; Potency, µM (highest dose often 46.1 µM), actives largely listed as cytotoxic; actives 3.4% (n = 400,000); AID 1347076; also: % is scaled to controls: 0 for no effect and ±100 for the full control effect; nearly all actives have a fitted effect of over 60% in size
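Readout: CellTiter-Glo luminescence, 10 min after addition. Cells: KB-V1 MDR subline, 72 h at 37 degrees C with compound. Analysis: corrected, normalized data fitted to concentration-effect curves.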
MCF10A rerep – induces DNA re-replication in MCF 10a normal breast cells | MCF 10A DNA re-replication, Hoechst nuclear intensity, 48 h | Potency, µM (doses to about 46.1 µM), inactives show at the highest dose activity, positive = re-replication, most hits filed as activators | actives 2.9% (n = 350,000); also: % of control where 0% means no effect; nearly all actives have a fitted effect of over 50% in size
HT1080NT lethal – kills 2HG-producing HT-1080-NT fibrosarcoma cells | AID 686970 | HT-1080-NT fibrosarcoma viability, CellTiter-Glo ATP luminescence, 48 h | Potency, µM (top dose mostly 46.1 µM), inactives show at the top dose activity, negative = less viability, usual class: cytotoxic | actives 1.6% (n = 360,000);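 also: NT is the 2HG producing partner of a matched IDH1 knockdown line; 0% = DMSO-treated cells and -100% = media-only wells without cells; nearly all actives have a fitted effect of over 55% in size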
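Compounds were tested in concentration-response format on HT-1080-NT cells for 48 hours at 37 degrees C. Cell viability came from CellTiter-Glo luminescence; curves were classified by r2, response magnitude and activity.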
KB-3-1 cytotox – KB-3-1 parental cell cytotoxicity; KB-3-1 viability, CellTiter-Glo ATP luminescence, 72 h; Potency, µM (top dose mostly 46.1 µM), most hits filed as cytotoxic; actives 1.4% (n = 400,000); AID 1347075; also: % is scaled to controls: 0 for no effect and ±100 for the full control effect; nearly all actives have a fitted effect of over 60% in size
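KB-3-1 cells, DMEM (no phenol red) + 10% FBS; compound by pin transfer, 72 h, 37 °C. Readout: CellTiter-Glo luminescence after 10 min. Data normalized, curve-fitted.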
* hit, by the source's call; i = inactive; ? = inconclusive; . = not tested or not shown; ! = not confirmed by another sample; [ ] = another dose, or the depositor's remark. Calls follow the shape of the dose curve; as a rule, active = well fitted curve in the direction sought with a large enough effect; inconclusive = small, poorly fitted or top-dose-only effect, or another doubt; inactive = no such curve, though single readings can be large; an effect the other way counts as inactive or inconclusive. Potency is read from the fitted curve at half-maximal effect.

SMILES	SW480 rereplic	HT1080 IDH1KD tx	KB-V1 cytotox	MCF10A rerep	HT1080NT lethal	KB-3-1 cytotox
Cc1ccc(S(=O)(=O)Nc2ccc(N3CCCCC3)cc2)cc1	17%	-12%	i	11%	-12%	i
CC1=Nc2cc(C(=O)NCCc3ccc(Cl)cc3)ccc2Sc2c(C)ccc(C)c21	.	.	1.6µM*	.	.	2.6µM*
C[C@]12CCC(=O)C=C1CCC1C2C(=O)C[C@]2(C)C1CC[C@]2(O)C(=O)CO (some centres undefined)	-4%	.	.	-1%	.	.
Cc1cc(C(=O)COc2cccnc2[N+](=O)[O-])c(C)n1-c1ccccc1	-1%	?	i	20%	-6%	i
C(=N\N1CCN(C2c3ccccc3-c3ccccc32)CC1)/c1ccccn1	-1%	-1%	18µM*	?	-1%	?
COC(=O)c1cc2oc(C)cc2n1CC(=O)Nc1ccc(OC)c(OC)c1	.	.	i	.	.	i
COCCCN1C(=O)c2[nH]nc(-c3cc(C)cc(C)c3O)c2C1c1ccc(O)c(OC)c1 (centres undefined)	?	-10%	21µM*	3%	-4%	?
COc1ccc2[nH]cc(/C=C/C(=O)c3ccccc3)c2c1	?	18µM*	i	?	18µM*	i
COc1cc(Cl)c(CN2CCC(CCC(=O)NC3CC3)CC2)cc1OC	-46%	-3%	i	0.58µM*	0%	i
COc1ccc(/C=C2\SC(=S)N(CCCC(=O)N3CCN(C)CC3)C2=O)cc1	-1%	16µM*	i	?	26µM*	i
CN(CC(=O)Nc1cccc(F)c1)C(=O)c1cn(-c2ccccc2)nc1-c1ccc(Cl)cc1	21%	?	i	?	21µM*	i
CCN(c1ccccc1)S(=O)(=O)c1ccc(Cl)c(NC(=O)CNC(C)c2ccccc2)c1 (centres undefined)	17%	-9%	16µM*	0%	-9%	?
CCCCN(C)C(=O)CN1C(=O)c2cccnc2Oc2ccc(Cl)cc21	.	.	i	.	.	i
COc1ccc(-c2c(C)nc(N)nc2-c2ccc(OCc3ccc(C)cc3)cc2O)cc1OC	16%	-14%	2.3µM*	?	-5%	i
CC(NC(=O)c1cnn2c1NC(=C1CC1)C=C2C(F)F)c1ccncc1 (centres undefined)	.	.	i	.	.	?
COc1cc(C)nc(NCc2ccccc2)n1	-2%	-11%	i	-2%	0%	i
CC1(C)OC(=O)C2(Cc3ccccc3N3CCC(c4ccccc4)CC32)C(=O)O1 (centres undefined)	.	.	i	.	.	i
N#Cc1c(-c2ccccc2)cc(C2CC2)nc1SCC(=O)c1cccs1	9.2µM*	21%	?	17%	15%	i
Cc1cc2c(cc1C)N[C@]1(C[C@H]3CCCC(=O)N4CC[C@@H](C1)[C@@H]34)C(=NC(C)(C)CC(C)(C)C)N2	?	-11%	21µM*!	37%	-15%	?
CCOC(=O)c1sc2ncnc(NCC(c3cccs3)N(C)C)c2c1C (centres undefined)	4%	-13%	21µM*	28%	-20%	i
O=C(Cc1cccs1)Nc1ccc(Cl)c(S(=O)(=O)N2CCOCC2)c1	5.8µM*	-4%	?	-15%	?	i
CCOc1cccc(C2C=C(c3ccc4c(c3)OCO4)NC(c3ccccc3Cl)N2)c1O (centres undefined)	.	.	i	.	.	i
O=C(Nc1sc2c(c1C(=O)Nc1ccccc1Cl)CCCC2)c1ccccc1F	.	.	i	.	.	i
Cn1c(CCNC(=O)c2ccco2)nc2cc(NC(=O)COc3ccc(Cl)cc3)ccc21	.	.	i	.	.	i
O=C(COc1ccccc1C(=O)Nc1ccccc1)Nc1ccc(Br)cc1	.	.	i	.	.	i
SMILES	SW480 rereplic	HT1080 IDH1KD tx	KB-V1 cytotox	MCF10A rerep	HT1080NT lethal	KB-3-1 cytotox
CC(C)c1cc2c(cc1S(=O)(=O)O)[C@@]1(C)CCC[C@@](C)(C(=O)O)[C@@H]1CC2	3%	.	.	3%	.	.
O=C(Nc1ccncc1)c1cc(-c2cccc(Br)c2)nc2ccccc12	8%	?	?	16µM*	?	21µM*
CCOC(=O)c1ccc(NC2=CC(=O)C(=O)c3ccccc32)cc1	?	-16%	?	13µM*	-25%	?
CC(O)CCCCn1c(=O)c2c(ncn2C)n(C)c1=O (centres undefined)	-3%	.	.	2%	.	.
COc1cc(/C=N/NC(=O)CC23CC4CC(CC(C4)C2)C3)cc(Br)c1OCC(=O)N(C)C	7%	?	i	18µM*	?	i
Cc1nc(NC(=O)c2ccc(Cl)cc2)sc1Cc1ccc2c(c1)OCO2	5.8µM*	6.5µM*	4.6µM*	2.9µM*	10µM*	9.2µM*
COc1ccc(-c2sc(NC(C)=O)nc2-c2ccccc2)cc1	?	-15%	18µM*	?	-7%	?
O=C(CCl)N1c2ccccc2Sc2c1ccc1ccccc21	?	?	?	18µM*	?	?
O=C(NC1CCCC1)C(c1ccc(F)cc1)N(Cc1ccc(F)cc1)C(=O)c1ccn[nH]1 (centres undefined)	0%	-1%	i	?	-1%	?
Cc1ccc(Nc2nc(-c3sc(C)nc3C)cs2)cc1	2.1µM*	1.8µM*	1.8µM*	?	1.5µM*	2.3µM*
c1ccc2cc(CNCc3cccc4ccccc34)ccc2c1	-12%	23µM*	i	?	?	i
CCOC(=O)c1ccc(NC(=O)C2COc3ccccc3O2)cc1 (centres undefined)	-86%	-5%	i	?	?	i
COc1ccc(-c2nc3ccc(NC(C)=O)cc3c(=O)n2Cc2ccccc2)cc1COc1ccc(NC(C)=O)cc1	.	0%	.	.	4%	.
CCCCCCSc1ccc(-c2nc3ccc(C)cn3c2NCCCC)cc1OC	.	?	21µM*	.	21µM*	?
S=C(NCCNC(=S)Nc1ccccc1Cl)Nc1ccccc1Cl	0%	-9%	i	7%	-12%	i
O=c1cc(-c2ccccc2)[nH]c2cc(Cl)ccc12	0.73µM*	0.58µM*	?	1.6µM*	0.52µM*	?
CCc1nccn1C(=O)c1cnn2c(C(F)F)cc(-c3ccc(C)cc3)nc12	?	2%	?	18µM*	2%	?
COc1ccc(CN2CCC(N(CCc3ccccc3)Cc3ccccc3)CC2)c(OC)c1	?	?	13µM*	15µM*	?	?
Cc1ccccc1-c1cc(=O)c2c(O)cccc2o1	-9%	8%	i	-10%	7%	?
CCn1cc([N+](=O)[O-])c(C(=O)N2N=C(c3ccc(OC)cc3OC)CC2c2ccccc2O)n1 (centres undefined)	?	-4%	?	24%	-8%	i
